Consider twelve compounds from PubChem BioAssay (NCATS).

Values joined by “and” are separate entries in the source; they are usually repeats but may differ in a detail not shown here. Identical values can stand only once. Results filed as inconclusive are left out. Active and inactive are the calls of the source. Unless noted, calls follow the shape of the dose curve; as a rule, active = well fitted curve in the direction sought with a large enough effect; inconclusive = small, poorly fitted or top-dose-only effect, or another doubt; inactive = no such curve, though single readings can be large; an effect the other way counts as inactive or inconclusive.

The target of experiment [1] is Alpha-galactosidase A (Homo sapiens) (UniProt P06280). Kind of experiment: Counterscreen for Glucocerebrosidase Inhibitors: qHTS Assay for Human alpha-Galactosidase at pH 4.5 (AID 992). Also: 0% is about no effect. Summed up:
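Read-out is 4-methylumbelliferone fluorescence (365 nm excitation, 440 nm emission) after a pH 10 NaOH/glycine stop. Reactions held 2 nM enzyme and 80 uM substrate at pH 4.5 for 20 min at room temperature.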

Experiment [2] concerns the target alpha-glucosidase (Oryza sativa, rice) (UniProt Q653V4). Kind of experiment: Counterscreen for Glucocerebrosidase Inhibitors: qHTS Assay for Rice alpha-Glucosidase at pH 5.0 (AID 997).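 Also: 0% = full activity with enzyme and -100% = basal without enzyme.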 Summed up:
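Rice alpha-glucosidase (4 nM final) with 400 uM 4-methylumbelliferyl-alpha-D-glucopyranoside in citrate buffer pH 5.0, 20 min at room temperature, stopped at pH 10; fluorescence 365/440 nm, compounds 0.7 nM–77 uM, AC50 from Hill fits.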
On the technique in general: The purpose of a counterscreen is to sort out artefacts and off-target activity.

Experiment [3] in a line: qHTS Assay for Lipid Storage Modulators (AID 1519; calls by dose curve; as to activity change, negative = inhibition: % is scaled to controls: 0 for no effect and ±100 for the full control effect). Particulars: Drosophila S3 cells, BODIPY lipid droplet/cell ratio, laser cytometry, cells loaded with oleic acid. Summed up: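 Cells seeded at 5,000 per well were treated with compounds over a concentration series and loaded with oleic acid (400 uM, as added). Lipid droplet fluorescence (488 nm excitation, 500-530 nm channel) was read by laser-scanning cytometry and normalized to 20 uM Triacsin C.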
In general terms: Quantitative high-throughput screening tests each substance at several concentrations.

Experiment [4] concerns the target DNA repair nuclease/redox regulator APEX1 (Homo sapiens) (UniProt P27695). Kind of experiment: qHTS Validation Assay for Inhibitors of the Human Apurinic/apyrimidinic Endonuclease 1 (APE1) (AID 1705; also: potency is read from the fitted curve at half-maximal effect;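 as to activity change, negative = inhibition: TAMRA fluorescence gain over two minutes as APE1 cuts a quenched THF abasic duplex; % is scaled to controls: 0 for no effect and ±100 for the full control effect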). The method, boiled down:
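Endonuclease activity of human APE1 is followed as dequenching when the enzyme incises a tetrahydrofuran abasic site in a short duplex labelled 5'-TAMRA/3'-BHQ-2 (50 nM final), after 15 min enzyme–compound preincubation at room temperature.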

The nature of experiment [5]: Counterscreen for APE1 Inhibitors: Fluorescent Dye Displacement Validation Assay (AID 1707).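 Also: plate controls were ThO with dsDNA and no compound for no effect and ThO without dsDNA for full effect.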 The method, boiled down:
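ThO 250 nM + dsDNA 50 nM (THF abasic site, 5'-TAMRA), Tris-HCl pH7.5/50mM NaCl/2 mM MgCl2/0.01% Tween-20; compounds pin-transferred; ex 480/em 540 nm endpoint. Neutral = no compound; no-DNA ThO wells = negative control.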

Experiment [6] can be described thus: Cell Viability - LYMP2-025 (AID 976).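 Also: plate controls were DMSO only for no effect and tetraoctylammonium bromide control for full effect.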 Summed up:
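Human lymphoblastoid LYMP2-025 cells, 2500/well, exposed 24 h at 37 C in complete medium in 1536-well qHTS. Viability as cellular ATP by CellTiter-Glo luminescence; AC50 from Hill fits of concentration-response data.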

Experiment [7] can be described thus: Cell Viability - LYMP2-014 (AID 983).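 Also: plate controls were DMSO only for no effect and 92 µM tetraoctylammonium bromide for full effect; nearly all actives have a fitted effect of over 50% in size.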 Summed up: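 LYMP2-014 human lymphoblastoid cells, 2500/well, treated 24 h at 37 C in complete medium; viability by CellTiter-Glo ATP luminescence after 30 min at room temperature. AC50 from Hill fits of qHTS concentration-response; tetraoctylammonium bromide positive control.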
Experiment [8] in a line: Cell Viability - LYMP2-016 (AID 984). Also: % is scaled to controls: 0 for no effect and ±100 for the full control effect; nearly all actives have a fitted effect of over 55% in size. The method, boiled down: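 Acute toxicity in a Coriell human lymphoblastoid line is scored as loss of intracellular ATP over 24 h of treatment in complete medium. CellTiter-Glo signal is fitted across concentrations with the Hill equation to give AC50.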
The nature of experiment [9]: Cell Viability - LYMP2-020 (AID 986).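 Also: plate controls were DMSO only for no effect and tetraoctylammonium bromide at 92 µM for full effect; nearly all actives have a fitted effect of over 55% in size.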 Summed up:
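Human lymphoblastoid LYMP2-020 cells (2500/well) preincubated 5 h at 37 C, then treated 24 h at 37 C. Viability measured as intracellular ATP by CellTiter-Glo luminescence after 30 min at room temperature; AC50 from Hill fits.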

Experiment [10] can be described thus: Cell Viability - LYMP2-024 (AID 988).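 Also: plate controls were DMSO only for no effect and 92 µM tetraoctylammonium bromide for full effect; nearly all actives have a fitted effect of over 60% in size.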 Summed up: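 Human lymphoblastoid LYMP2-024 cells (2500/well) rested 5 hr, then treated with compound for 24 hr at 37 C in complete medium. Viability was measured as intracellular ATP by CellTiter-Glo luminescence. AC50 values came from Hill-equation fits.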
Experiment [11] is described as follows: Cell Viability - LYMP1-002 - Assay at 24 hr (AID 993). Also: % is scaled to controls: 0 for no effect and ±100 for the full control effect. Summed up: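 Human lymphoblastoid LYMP1-002 cells (2500/well) treated 24 h at 37 °C; viability as intracellular ATP by CellTiter-Glo luminescence. Tetraoctylammonium bromide as positive control; AC50 from Hill-equation fits of qHTS concentration-response.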
Experiment [12] in a line: Cell Viability - LYMP2-006 (AID 978). Also: % is scaled to controls: 0 for no effect and ±100 for the full control effect; nearly all actives have a fitted effect of over 60% in size. Summed up:
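Concentration-dependent loss of intracellular ATP in a human lymphoblastoid line after 24 hr treatment at 37 C was measured by CellTiter-Glo luminescence, with AC50 values obtained from standard Hill-equation modelling.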

A short description of experiment [13]: Cell Viability - LYMP2-007 (AID 979).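 Also: cells exposed to compound for 24 h before reading; 0% = DMSO only and the negative end = 92 µM tetraoctylammonium bromide; nearly all actives have a fitted effect of over 60% in size.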 The method, boiled down: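 Human lymphoblastoid LYMP2-007 cells (2500/well) preincubated 5 h at 37 C, then treated 24 h at 37 C in complete medium. Viability by CellTiter-Glo ATP luminescence after 30 min at room temperature; AC50 from Hill fits.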
Experiment [14] in a line: Cell Viability - LYMP2-008 (AID 980). Also: % is scaled to controls: 0 for no effect and ±100 for the full control effect; nearly all actives have a fitted effect of over 60% in size. The method, boiled down: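 LYMP2-008 lymphoblastoid cells (2500/well) plated 5 h, then treated 24 h at 37 C in complete medium. Viability read as intracellular ATP by CellTiter-Glo luminescence after 30 min at room temperature; AC50 from Hill fits.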
Experiment [15] in a line: Cell Viability - LYMP2-010 (AID 981). Also: % is scaled to controls: 0 for no effect and ±100 for the full control effect; nearly all actives have a fitted effect of over 55% in size. The method, boiled down:
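Human lymphoblastoid LYMP2-010 cells (2500/well) treated 24 h at 37 C in complete medium; viability read as intracellular ATP by CellTiter-Glo luminescence. AC50 from Hill fits of concentration-response data; tetraoctylammonium bromide positive control.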

A short description of experiment [16]: Cell Viability - LYMP2-012 (AID 982).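 Also: cellular ATP by luciferase luminescence where a drop means cytotoxicity; cells exposed to compound for one day before reading; 0% = DMSO only and full loss = 92 µM tetraoctylammonium bromide; nearly all actives have a fitted effect of over 55% in size.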
A short description of experiment [17]: Cell Viability - LYMP2-018 (AID 985).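 Also: compound exposure lasted 24 hr at 37 °C; plate controls were DMSO only for no effect and tetraoctylammonium bromide at 92 µM for full effect; nearly all actives have a fitted effect of over 50% in size.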 Summed up:
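Human lymphoblastoid LYMP2-018 cells, 2500/well, settled 5 hr at 37 C then exposed to compound 24 hr at 37 C; intracellular ATP measured by CellTiter-Glo luminescence. AC50 from Hill-equation concentration-response fits.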

Experiment [18] is described as follows: Cell Viability - LYMP2-022 (AID 987). The method, boiled down: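 LYMP2-022 lymphoblastoid cells (2500/well, complete medium) were treated with compounds for 24 hours at 37 C; intracellular ATP was then read by CellTiter-Glo luminescence after 30 min at room temperature. AC50 values were derived from Hill-equation fits.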
Experiment [19] is described as follows: Cell Viability - LYMP1-002 - Assay at 40 hr (AID 994). Also: nearly all actives have a fitted effect of over 60% in size. Also: potency is read from the fitted curve at half-maximal effect. The method, boiled down: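 LYMP1-002 human lymphoblastoid cells (2500/well, complete medium) were treated with compounds for 40 hr at 37 C. Intracellular ATP was measured by CellTiter-Glo luminescence, and AC50 values came from Hill-equation fits of concentration-response data; tetraoctylammonium bromide was the positive control.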

Setting [20] is: measured here: cell count channel max response.
Setting [21] is: measured here: lipid channel max response.

Chain of DNA repair nuclease/redox regulator APEX1 (Homo sapiens) (P27695 whole entry, looked up): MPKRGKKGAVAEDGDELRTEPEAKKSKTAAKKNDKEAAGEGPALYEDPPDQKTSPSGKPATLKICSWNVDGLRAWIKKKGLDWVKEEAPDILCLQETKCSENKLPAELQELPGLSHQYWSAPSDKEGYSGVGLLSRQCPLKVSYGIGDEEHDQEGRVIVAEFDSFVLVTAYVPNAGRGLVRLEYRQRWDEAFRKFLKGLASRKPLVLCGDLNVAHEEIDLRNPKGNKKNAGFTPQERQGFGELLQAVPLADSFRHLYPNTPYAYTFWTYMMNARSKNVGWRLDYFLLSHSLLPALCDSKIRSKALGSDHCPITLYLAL
Chain of Alpha-galactosidase A (Homo sapiens) (P06280 whole entry, looked up): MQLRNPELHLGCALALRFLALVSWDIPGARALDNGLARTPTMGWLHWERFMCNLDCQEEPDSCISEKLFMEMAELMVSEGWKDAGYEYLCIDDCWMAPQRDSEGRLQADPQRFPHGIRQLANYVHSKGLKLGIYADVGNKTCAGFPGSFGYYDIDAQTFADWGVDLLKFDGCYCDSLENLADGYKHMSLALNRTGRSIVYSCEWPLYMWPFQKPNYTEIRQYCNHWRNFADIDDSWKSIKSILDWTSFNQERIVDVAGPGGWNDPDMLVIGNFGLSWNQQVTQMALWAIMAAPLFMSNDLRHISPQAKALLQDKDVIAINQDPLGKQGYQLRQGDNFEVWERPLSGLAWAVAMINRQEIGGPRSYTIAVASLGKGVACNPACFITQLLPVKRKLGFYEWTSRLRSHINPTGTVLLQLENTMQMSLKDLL

`Fc1ccc([C@@H]2CCNC[C@H]2COc2ccc3c(c2)OCO3)cc1`: the call in [1] and in experiment [2] was inactive. In addition, in [3] (at 57.5 µM (top of the series)), the activity change, negative = inhibition is -0.973% (inactive). The max response in [3] (setting [20]) was -19.9%; in experiment [3] (setting [21]) it was -18.8%. Also, the Potency result in experiment [4] is “inactive”.

With `Cc1cc(C(C)(C)C)cc(C)c1CC1=NCCN1`, the call in experiment [1] and in experiment [2] was inactive. Moreover, the Potency entry in experiment [4] and in [5] was “inactive” in each case.

Consider `O=c1[nH]cc(F)c(=O)[nH]1`, for which the outcome in experiment [6], in [7], in experiment [8], in experiment [9], in experiment [10] and in [1] was inactive. Also, the result in experiment [11] and in experiment [2] was inactive. Further, the activity change, negative = inhibition in experiment [3] (at 57.5 µM (top of the series)) is 6.92% (inactive) and -0.382% (inactive). For the same compound, the max response in experiment [3] (setting [20]) was 3.09% and 58.9%; in [3] (setting [21]) it was 12.8% and 58.3%. The Potency result in experiment [4] was “inactive”.

Consider `CC(C)Cc1ccc(C(C)C(=O)O)cc1` (configuration not stated), for which the result in experiment [1] and in experiment [2] was inactive. In addition, the Potency entry in [4] and in experiment [5] was “inactive” each time.

For the compound `C[C@](N)(Cc1ccc(O)c(O)c1)C(=O)O`, the compound was classed as inactive in [1] and in experiment [2]. In addition, the activity change, negative = inhibition in experiment [3] (at 57.5 µM (top of the series)) was 1.88% (inactive). Besides, the max response in [3] (setting [20]) was 48.1%; in experiment [3] (setting [21]), 42%. Moreover, the Potency in experiment [4] was 7.94 µM (active).

On to `CN1C2CCC1CC(OC(=O)C(CO)c1ccccc1)C2` (configuration not stated), for which the Potency entry in experiment [4] and in [5] was “inactive” throughout.

Take `COc1cc2nc(N3CCN(C(=O)C4COc5ccccc5O4)CC3)nc(N)c2cc1OC` (configuration not stated): the Potency result in experiment [4] and in experiment [5] was “inactive” each time.

Consider `Clc1ccc(C(c2ccccc2Cl)C(Cl)Cl)cc1` (configuration not stated), for which the result in experiment [6], in [12], in experiment [13], in experiment [14], in [15] and in experiment [16] was inactive. Also, the compound was called inactive in experiment [7], in experiment [8], in experiment [17], in [9], in experiment [18] and in experiment [10]. For the same compound, the compound was called inactive in [1], in experiment [11] and in [2]. For the same compound, the Potency result in experiment [19] and in [4] was “inactive” in each case. Also, in experiment [3] (at 57.5 µM (top of the series)), the activity change, negative = inhibition was 11.4% (inactive) and -0.0471% (inactive). For the same compound, the max response in experiment [3] (setting [20]) was 11% and -19.2%; in experiment [3] (setting [21]), 22.4% and -18.8%.

Turning to `COc1cc2c(c(OC)c1OC)-c1ccc(OC)c(=O)cc1[C@@H](NC(C)=O)CC2`, the result in [6], in experiment [1] and in experiment [2] was inactive. Further, the Potency in [19] was 0.0316 µM (active). The Potency result in [4] is “inactive”.

With `COc1nc(C)nc(Cl)c1NC1=NCCN1`, the call in experiment [1] and in [2] was inactive. Also, the activity change, negative = inhibition in experiment [3] (at 25.7 µM (top of the series)) was -2% (inactive). Further, the max response is -13% in experiment [3] (setting [20]) and -15% in experiment [3] (setting [21]). In [4], the Potency result is “inactive”.

Take `OCCN(CCO)c1nc(N2CCCCC2)c2nc(N(CCO)CCO)nc(N3CCCCC3)c2n1`: in experiment [2], the call was inactive. The activity change, negative = inhibition in experiment [3] (at 25.7 µM (top of the series)) is -0.0376% (inactive). Also, the max response in experiment [3] (setting [20]) was -18.6%; in [3] (setting [21]) it was -17.7%.

With `Cn1c(=O)c2[nH]cnc2n(C)c1=O`, the call in experiment [12], in experiment [13], in experiment [14], in [15], in experiment [16] and in experiment [7] was inactive. Further, the result in experiment [8], in experiment [17], in experiment [9], in [18], in experiment [10] and in [1] was inactive. Moreover, the result in experiment [11] and in [2] was inactive. Further, the Potency result in experiment [19] and in experiment [4] was “inactive” throughout.
